# From PubChem BioAssay (Tox21)
# Values without a mark were called inactive. Inconclusive results are not listed. Where a call stands in place of a potency, no number is given. Activity calls are given as the source filed them. Unless noted, calls come from the whole dose curve; as a rule, active = well fitted curve in the direction sought with a large enough effect in the repeat runs; inconclusive = weak or mixed curves; inactive = no such curve, though single readings can be large; an effect the other way counts as inactive or inconclusive.
# Legend:
# [1] = biological target: Thyrotropin receptor (Homo sapiens) (UniProt P16473); assay: qHTS assay to identify small molecule agonists of the thyroid stimulating hormone receptor (TSHR) signaling pathway (AID 1224843; calls by dose curve; note: nearly all actives have a fitted effect of over 45% in size)
# Method in brief: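 TSHR-HEK293 cells in agonist mode, 30 min room-temperature step, then cAMP measured by competitive HTRF (cAMP-d2 with anti-cAMP cryptate) after 1 h at room temperature. Tested at 15 concentrations in triplicate.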
# [2] = qHTS assay to identify small molecule agonists of the hypoxia (HIF-1) signaling pathway - cell viability counter screen (AID 1224844; calls by dose curve; note: nearly all actives have a fitted effect of over 50% in size)
# Method in brief: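 Cells (HRE-bla ME-180, 2,000 per well) sat 5 hrs at 37C, got compound for 17 hrs, were read for CCF4-AM FRET, and were finally lysed with CellTiter-Glo for a 30 min room-temperature luminescence read.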
# [3] = qHTS assay to identify small molecule agonists of H2AX (AID 1224845; active = well fitted activation curve with a large enough effect in the signal ratio in the repeat runs, not every such curve was filed as active; the % refers to the signal ratio)
# Method in brief: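 Wild-type CHO-K1 cells, plated overnight, exposed 3hr at 37C to 15 concentrations (0.76% DMSO final). Lysed, then HTRF anti-pH2AX (S139) cryptate and anti-H2AX-d2 antibodies, 24 hr room temperature; 665/620 nm emission read.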
# [4] = qHTS assay to identify small molecule agonists of the hypoxia (HIF-1) signaling pathway (AID 1224846; active = well fitted activation curve with a large enough effect in the signal ratio in the repeat runs, not every such curve was filed as active; the % refers to the signal ratio)
# Method in brief: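 A low-serum medium (0.5% dialyzed FBS) holding 2,000 HRE-bla ME-180 cells per well is preincubated for 5 hrs, dosed with compounds by pintool, and kept a further 17 hrs at 37C, 5% CO2 before CCF4-AM FRET detection of beta-lactamase.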
# [5] = qHTS assay to identify small molecule agonists of H2AX - cell viability counter screen (AID 1224847; calls by dose curve; note: top concentration of the series differs between compounds; nearly all actives have a fitted effect of over 30% in size)
# Method in brief: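 CHO-K1 wt, 1000 cells/well, o/n 37C; cpds 15 conc, 3 h 37C, 0.76% DMSO; CellTiter-Glo, 30 min RT, luminescence.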
# [6] = qHTS assay to identify small molecule antagonists of the estrogen related receptor (ERR) signaling pathway from Tox21 library (AID 1224848); note: nearly all actives have a fitted effect of over 50% in size
# Method in brief: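 ERR reporter cell line (from NTP) seeded 2,000 cells/well, rested 6 h at 37 C/5% CO2, then pin-dosed with compounds in DMSO. After 18 h at 37 C, ONE-Glo added; luminescence read after 30 min at room temperature.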
# [7] = qHTS assay to identify small molecule agonists of the estrogen related receptor (ERR) signaling pathway from Tox21 library (AID 1224849; calls by dose curve; note: nearly all actives have a fitted effect of over 15% in size); settings: ERR reporter cell line, ONE-Glo luciferase, 18 h; at 92.4 µM (top of the series) unless noted
# Method in brief: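 Screening used an NTP-provided ERR luciferase cell line. Compounds in DMSO were added 6 h after seeding and left 18 h at 37 C before a 30 min ONE-Glo step and luminescence reading.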
# [8] = qHTS RealTime-Glo MT Cell Viability Assay in HEK293 cells - 32 hour (AID 1224868); note: top concentration of the series differs between compounds; nearly all actives have a fitted effect of over 50% in size
# Method in brief: (§1)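 Nonlytic real-time viability readout: viable cells convert prosubstrate to NanoLuc substrate, giving luminescence proportional to live cell number. HEK293, 600 cells/well, compound added after 5 h, continuous culture at 37 C.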
# [9] = A CellTox Green Cytotoxicity Assay to monitor cytotoxicity in HEK293 cells - 0 hour (AID 1224869); note: nearly all actives have a fitted effect of over 50% in size
# Method in brief: (§2)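 Fluorescence intensity, read at 0, 8, 16, 24, 32 and 40 h of compound treatment, reflected dye binding to DNA of dead HEK293 cells; compounds (23 nL, DMSO) were added 5 h after plating cells with reagent.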
# [10] = qHTS RealTime-Glo MT Cell Viability Assay in HepG2 cells - 40 hour (AID 1224870); note: nearly all actives have a fitted effect of over 50% in size
# Method in brief: (§3)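 HepG2 cells (600/well) mixed with RealTime-Glo MT reagent, settled 5 h at 37 C/5% CO2 before compound addition. Nonlytic NanoLuc luminescence from viable-cell prosubstrate reduction read repeatedly during 40 h treatment at 37 C.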
# [11] = A CellTox Green Cytotoxicity Assay to monitor cytotoxicity in HEK293 cells - 40 hour (AID 1224871); note: nearly all actives have a fitted effect of over 45% in size
# Method in brief: as §2
# [12] = qHTS RealTime-Glo MT Cell Viability Assay in HEK293 cells - 16 hour (AID 1224872)
# Method in brief: as §1
# [13] = qHTS RealTime-Glo MT Cell Viability Assay in HepG2 cells - 8 hour (AID 1224873); note: nearly all actives have a fitted effect of over 55% in size
# Method in brief: as §3
# [14] = A CellTox Green Cytotoxicity Assay to monitor cytotoxicity in HEK293 cells - 24 hour (AID 1224875); note: nearly all actives have a fitted effect of over 45% in size
# Method in brief: as §2
# [15] = A CellTox Green Cytotoxicity Assay to monitor cytotoxicity in HepG2 cells - 16 hour (AID 1224876); note: nearly all actives have a fitted effect of over 45% in size
# Method in brief: (§4)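 Using 1536-well format, dye-containing HepG2 suspension was seeded, allowed 5 h at 37 C/5% CO2, dosed by pintool with compounds, positive and negative controls, and imaged for fluorescence across 40 h.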
# [16] = A CellTox Green Cytotoxicity Assay to monitor cytotoxicity in HepG2 cells - 40 hour (AID 1224879); note: nearly all actives have a fitted effect of over 40% in size
# Method in brief: as §4
# [17] = qHTS RealTime-Glo MT Cell Viability Assay in HepG2 cells - 24 hour (AID 1224867); note: nearly all actives have a fitted effect of over 50% in size
# Method in brief: (§5)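 Luminescence read-out: viable HepG2 cells reduce a prosubstrate to a NanoLuc substrate, giving a signal proportional to live cell number. Reads taken at 0, 8, 16, 24, 32 and 40 h of compound exposure at 37 C.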
# [18] = qHTS RealTime-Glo MT Cell Viability Assay in HEK293 cells - 40 hour (AID 1224874); settings: RealTime-Glo luminescence; max response: active compounds read low; note: nearly all actives have a fitted effect of over 50% in size
# Method in brief: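 Viable HEK293 cells reduce a cell-permeant prosubstrate; the product diffuses out and is consumed by NanoLuc in the medium to give light. Compounds went in after a 5 h incubation and plates were read over the treatment course.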
# [19] = qHTS RealTime-Glo MT Cell Viability Assay in HepG2 cells - 32 hour (AID 1224877); note: nearly all actives have a fitted effect of over 55% in size
# Method in brief: as §5
# [20] = A CellTox Green Cytotoxicity Assay to monitor cytotoxicity in HepG2 cells - 24 hour (AID 1224878); note: nearly all actives have a fitted effect of over 45% in size
# Method in brief: as §4
# Chain of Thyrotropin receptor (Homo sapiens) (P16473 whole entry, looked up): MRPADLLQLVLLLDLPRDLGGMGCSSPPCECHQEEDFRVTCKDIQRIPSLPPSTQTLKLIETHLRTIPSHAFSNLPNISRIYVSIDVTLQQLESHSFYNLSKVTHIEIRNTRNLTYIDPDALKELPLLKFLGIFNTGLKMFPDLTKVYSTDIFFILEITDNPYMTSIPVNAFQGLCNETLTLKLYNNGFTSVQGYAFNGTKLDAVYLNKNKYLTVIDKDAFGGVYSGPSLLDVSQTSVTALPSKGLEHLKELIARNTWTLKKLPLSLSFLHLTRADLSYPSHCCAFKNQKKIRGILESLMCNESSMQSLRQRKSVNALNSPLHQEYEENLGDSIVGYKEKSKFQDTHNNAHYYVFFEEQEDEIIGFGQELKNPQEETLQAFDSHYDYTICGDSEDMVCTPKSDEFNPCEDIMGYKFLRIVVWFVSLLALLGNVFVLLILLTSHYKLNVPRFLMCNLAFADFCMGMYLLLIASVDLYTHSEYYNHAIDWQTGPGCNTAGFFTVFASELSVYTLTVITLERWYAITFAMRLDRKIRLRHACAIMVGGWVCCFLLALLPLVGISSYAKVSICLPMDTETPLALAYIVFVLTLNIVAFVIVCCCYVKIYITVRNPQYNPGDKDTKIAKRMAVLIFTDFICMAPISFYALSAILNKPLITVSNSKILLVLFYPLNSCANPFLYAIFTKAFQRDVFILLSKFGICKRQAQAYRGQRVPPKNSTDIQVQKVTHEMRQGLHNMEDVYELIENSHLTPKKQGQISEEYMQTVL
Compound,Potency [1],Potency [2],outcome [3],outcome [4],Potency [5],Potency [6],"activity change, positive = activation [7]",Potency [8],outcome [9],Potency [10],Potency [11],Potency [12],outcome [13],Potency [14],Potency [15],Potency [16],Potency [17],max response [18] [%],Potency [19],Potency [20]
COC(=O)c1ccccc1CS(=O)(=O)NC(=O)Nc1nc(OC)cc(OC)n1,inactive,inactive,inactive,inactive,inactive,inactive,-0.138%,inactive,inactive,inactive,inactive,inactive,inactive,inactive,inactive,inactive,,,,
C=C1C[C@@H]2[C@H](CC[C@]3(C)C(=O)CC[C@@H]23)[C@@]2(C)C=CC(=O)C=C12,inactive,inactive,inactive,inactive,inactive,,-24.3% [at 42.5 µM],inactive,inactive,inactive,inactive,inactive,inactive,inactive,inactive,inactive,inactive,0.138,inactive,inactive
COP(=O)(OC)O/C(C)=C/C(=O)N(C)C,inactive,inactive,inactive,inactive,inactive,inactive,-0.44%,inactive,inactive,inactive,inactive,inactive,inactive,inactive,inactive,inactive,inactive,,inactive,
CCCCS(=O)(=O)Cl,inactive,inactive,inactive,inactive,inactive,inactive,,inactive,inactive,inactive,inactive,inactive,,inactive,inactive,inactive,inactive,6.29,inactive,inactive
O=C(Cl)OCc1ccccc1,inactive,inactive,inactive,inactive,inactive,inactive,6.05%,inactive,inactive,inactive,inactive,,inactive,inactive,,inactive,inactive,10.6,inactive,inactive
Cc1ccc(-c2nc3ccc(C)cn3c2CC(=O)N(C)C)cc1,inactive,inactive,inactive,inactive,inactive,inactive,37.3% [at 42.5 µM] (active),,inactive,inactive,inactive,,inactive,inactive,inactive,inactive,inactive,,inactive,inactive
O=c1[nH]c2ccccc2o1,inactive,inactive,inactive,inactive,inactive,inactive,,inactive,inactive,inactive,inactive,inactive,inactive,inactive,inactive,inactive,inactive,-0.283,,inactive
C#CCOC(=O)/C=C(C)/C=C/CC(C)CCCC(C)C (stereo unspecified),inactive,inactive,inactive,inactive,inactive,inactive,0.281%,inactive,inactive,inactive,inactive,inactive,inactive,inactive,inactive,inactive,inactive,17.6,inactive,
c1ccc2c(c1)CCNC2,inactive,inactive,inactive,inactive,inactive,inactive,,,inactive,inactive,inactive,,inactive,inactive,inactive,inactive,inactive,,inactive,inactive
CC(C)(N)Cc1ccccc1Cl,inactive,inactive,inactive,inactive,inactive,inactive,,inactive,inactive,inactive,inactive,inactive,inactive,inactive,inactive,inactive,inactive,1.76,inactive,inactive
OP(O)c1ccccc1,inactive,inactive,inactive,inactive,inactive,inactive,,inactive,inactive,inactive,inactive,inactive,,inactive,inactive,inactive,inactive,9.39,inactive,inactive
Oc1ccc(Cc2ccc(O)cc2)cc1,inactive,inactive,inactive,inactive,inactive,inactive,,,inactive,inactive,inactive,,,inactive,inactive,inactive,,,,inactive
O=C(CCl)NCO,inactive,inactive,inactive,inactive,inactive,inactive,,inactive,inactive,inactive,inactive,,inactive,inactive,inactive,inactive,inactive,1.67,inactive,inactive
CCCC(C)(COC(N)=O)COC(N)=O,inactive,inactive,inactive,inactive,inactive,inactive,0.442%,inactive,inactive,inactive,inactive,inactive,inactive,inactive,,inactive,inactive,2.95,inactive,inactive
